Assay outcomes deposited in PubChem BioAssay by several laboratories.
Hits are enriched below; roughly 5.9% of the tested compounds scored in any of these assays.
HSF1 inh: HSF1 inhibition. 300,000 tested, 0.77% active. NIH3T3-HGL HSE-luciferase, MG132-induced, luminescence 8 h; hits give low values. activity change, negative = inhibition, % at 7.5 µM (by protocol);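 active = more than half of replicate wells show activity change below -50%, luminescence cut by over half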;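 note: luciferase reports HSF-1 transcriptional activity via heat shock element; 0% = median of DMSO wells and -100% = zero luminescence signal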
AHR act: human AHR activation; 320,000 tested, 2.5% active; P35869; AHR-responsive luciferase reporter cells, luminescence; activation, % at 5 µM; in the data active = activation above about 47%;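 note: 0% = vehicle wells and 100% = reference agonist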
Target sequence (P35869 whole entry, looked up): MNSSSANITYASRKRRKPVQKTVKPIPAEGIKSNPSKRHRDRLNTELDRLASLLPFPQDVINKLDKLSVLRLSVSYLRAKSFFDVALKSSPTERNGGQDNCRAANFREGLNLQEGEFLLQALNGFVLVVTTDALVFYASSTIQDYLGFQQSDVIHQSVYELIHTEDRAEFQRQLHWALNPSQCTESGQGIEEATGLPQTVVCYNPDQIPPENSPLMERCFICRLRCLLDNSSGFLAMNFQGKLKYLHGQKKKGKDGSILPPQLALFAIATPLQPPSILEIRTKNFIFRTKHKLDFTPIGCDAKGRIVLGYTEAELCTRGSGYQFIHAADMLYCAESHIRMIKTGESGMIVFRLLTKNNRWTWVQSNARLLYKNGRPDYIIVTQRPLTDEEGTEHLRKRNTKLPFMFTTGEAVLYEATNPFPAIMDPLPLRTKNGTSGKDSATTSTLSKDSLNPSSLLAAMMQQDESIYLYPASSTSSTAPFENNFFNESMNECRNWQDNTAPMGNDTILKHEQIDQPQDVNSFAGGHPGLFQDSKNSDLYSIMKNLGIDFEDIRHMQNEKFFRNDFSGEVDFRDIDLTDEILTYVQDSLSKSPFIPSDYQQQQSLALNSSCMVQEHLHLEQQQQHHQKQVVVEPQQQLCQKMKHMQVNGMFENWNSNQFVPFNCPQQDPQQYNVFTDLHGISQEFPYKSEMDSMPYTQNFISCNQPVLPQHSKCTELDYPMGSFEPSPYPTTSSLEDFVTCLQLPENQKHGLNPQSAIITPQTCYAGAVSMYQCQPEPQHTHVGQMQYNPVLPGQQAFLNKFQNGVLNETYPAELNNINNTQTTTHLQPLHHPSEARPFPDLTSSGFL
GAA850 FXN act: increases GAA850 frataxin promoter reporter activity | HEK293 lucGAA850 FXN promoter luciferase reporter, 24 h; percent of 10 µM SAHA response | 360,000 tested, 0.56% active | AID 540364 | activation, % at 6 µM;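 active = activation above the average of all compounds screened plus 3 SD, cutoff fixed separately per campaign, cut at about 7.5% in these data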;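 note: 0% = DMSO wells and 100% = 10 µM SAHA wells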
HSP90 refold inh: HSP90 refolding inhibition in rabbit reticulocyte lysate; inhibition, % at 5.6 µM; luciferase refolding luminescence, 3 h; 290,000 tested, 0.91% active;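 active = inhibition above the screen-wide mean plus 3 SD, computed separately per campaign, cut at about 16% in these data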;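 note: 0% = DMSO wells and 100% = 60 µM geldanamycin wells; inhibitors lower the luminescence because luciferase stays unfolded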
NR0B1 inh: inhibitors of human orphan nuclear receptor DAX1 (NR0B1); P51843; 340,000 tested, 0.99% active; HEK293 Gal4-DAX1 luciferase reporter, luminescence; inhibition, % at 6.75 µM;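 active = inhibition above the mean over all tested compounds plus 3 SD, cut at about 4.2% in these data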;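 note: 0% = DAX1-transfected cells with DMSO and 100% = empty-vector control cells with DMSO; inhibition shows as a rise in luminescence from relieved DAX1 repression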
HSF-1 act: increases HSF-1 driven luciferase reporter signal; NIH3T3-HGL HSF-1 luciferase reporter, MG132, 8 h; 100% = twice DMSO control signal; activation, % at 9 µM; 300,000 tested, 1.7% active;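 active = mean replicate activation of at least 50% with a set share of replicates each reaching 50%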;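 note: 0% = median of the neutral control wells and 100% = twice that signal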
Active calls of the source: *; . = no result given.

SMILES	HSF1 inh	AHR act	GAA850 FXN act	HSP90 refold inh	NR0B1 inh	HSF-1 act
Cc1cccc(-n2c(=S)[nH]c3c(oc4ccccc43)c2=O)c1	-7	62*	4	7	-1	21
Cc1ccccc1OCC1CNC(=O)O1 (stereo not given)	-4	-3	1	-2	0	-9
Cn1c(N)c(N=Cc2ccccc2)c(=O)n(C)c1=O	.	.	-1	.	1	.
NC(=O)c1cc(C(=O)Cc2ccc(Cl)cc2)c[nH]1	12	0	0	6	1	-4
O=C(O)CSc1c2c(nc3cc(C(=O)Nc4ccc(F)c(Cl)c4)ccc13)CCCC2	-7	2	0	-2	0	-26
O=C(NCc1ccccc1C(F)(F)F)C1CC(c2ccc(C(F)(F)F)cc2)=NO1 (stereo not given)	-65*	1	3	.	1	-72
CCC(C)(C)NC(=O)CN(Cc1ccc2c(c1)OCO2)C(=O)CCC(=O)Nc1cc(C)ccn1	-10	3	-2	-3	-1	8
COc1ccc(/C=C2\Oc3cc(OCC(=O)N4CCC[C@H]4C(=O)O)ccc3C2=O)c(OC)c1	5	0	0	-2	6.7*	16
Cc1cccc(CCNC(=O)COc2cc(=O)n(C)c3ccccc23)c1	9	14	4	4	1	-18
c1ccc(Nc2nc(NCC3CCCO3)c3ccccc3n2)cc1 (stereo not given)	.	12	-1	-1	0	.
Nc1nonc1-n1nnc(C(=O)N/N=C/c2ccncc2)c1-c1ccccc1	8	25	0	0	0	1
O=C(C1CCC(CNS(=O)(=O)c2cccs2)CC1)N1CCN(c2ccc(F)cc2)CC1 (stereo not given)	0	0	-2	-4	-3	20
Cc1ccc(S(=O)(=O)NC2=C(N3CCN(c4ccccc4F)CC3)C(=O)c3ccccc3C2=O)cc1	-37	7	2	0	2	-37
CCOc1ncccc1C(=O)NCc1ccccc1Cl	5	11	1	0	5.7*	31
Cc1sc2nc(C)n(/N=C/c3ccc(O)cc3O)c(=O)c2c1C	23	7	3	3	0	63*
CCN(C(=O)C(=O)c1c[nH]c2ccccc12)c1ccccc1	-2	21	1	-3	-1	-16
CN(C)c1ccc(NC(=O)CCn2c(=S)oc3ccccc32)cc1	8	59*	4	-2	1	7
COc1cc(/C=N/OCC(=O)Nc2cc(C)cc(C)c2)ccc1OCc1ccc(Cl)cc1	47	13	7	0	-1	71*
COc1ccc2occ(C(=O)c3cccs3)c2c1	36	7	5	-4	2	78*
C[C@H](O)[C@@H]1C(=O)N2CCc3ccc(-c4ccccc4)cc3[C@@H]2C[C@@H]1N(C)C(=O)c1ccco1	.	.	-2	.	-1	.
COc1ccc(-c2nn(-c3ccccc3)cc2C(=O)N2CCN(C(=O)c3ccco3)CC2)cc1	.	0	0	.	-1	.
O=C(NCCN1C(=O)C2C3C=CC(C3)C2C1=O)NCc1ccccc1 (stereo not given)	-4	1	0	2	2	0
COC(=O)C1=NN(C(=O)c2ccc(C)cc2)C(O)(c2ccc(Cl)cc2)C1 (stereo not given)	120	1	.	0	.	147*
O=C(N[C@@H](Cc1c[nH]c2ccccc12)C(=O)O)C1CCN(S(=O)(=O)c2ccc(Cl)cc2)CC1	10	9	1	-3	0	5
CN(C)C(=S)N=Nc1[nH]c2ccccc2c1O	1	64*	.	2	.	30
SMILES	HSF1 inh	AHR act	GAA850 FXN act	HSP90 refold inh	NR0B1 inh	HSF-1 act
O=S(=O)(c1cc(Cl)ccc1Cl)N1CC2CCCN2c2ccc(C(F)(F)F)cc21 (stereo not given)	25	-2	-1	3	0	70*
Nc1ccc2c(c1)C(=O)c1ccc(Br)cc1-2	.	.	2	.	-1	.
CCc1cc2c(=O)c(-c3nc4ccccc4n3C)c(C)oc2c(CN(CC)CC)c1O	-1	-1	-5	2	0	5
Cc1ccc(NNC(=O)c2ccno2)c(C)c1	19	6	0	2	1	68*
O=C(/C(=C/c1ccc(Cl)cc1)c1nc2ccccc2[nH]1)c1cccs1	175	58*	-12	3	-5	241*
CC(=NNC(=O)c1ccc(NS(=O)(=O)c2cccs2)cc1)c1ccc(OCC(N)=O)cc1	.	5	2	.	1	.
CN1CCN(/N=C/c2ccc(-c3ccccc3)cc2)CC1	13	-6	6	3	0	32
COc1ccc(C2c3c(oc4ccccc4c3=O)C(=O)N2c2ccc(C)cn2)cc1OC (stereo not given)	-7	3	0	0	5.0*	7
O=C(NCc1nc(-c2ccc(Cl)cc2)no1)c1ccco1	13	0	-1	-3	0	56*
COc1ccc(CNC(=O)CN(Cc2ccc(OC)cc2)C(=O)CCC(=O)Nc2nccs2)cc1	3	2	1	1	-2	13
COc1ccc(NC(=O)c2cc(C(C)C)on2)cc1OC	-3	2	4	-6	5.0*	1
COc1cccc(CNc2ccc(S(N)(=O)=O)cc2)c1OC	-57*	0	-1	3	1	-67
C=CCSc1nc(Oc2ccccc2)c2sccc2n1	-2	17	6	-1	0	5
Cc1[nH]n(-c2ccccc2)c(=O)c1C(c1cccc([N+](=O)[O-])c1)c1c(C)[nH]n(-c2ccccc2)c1=O	22	16	1	6	0	17
COc1ccc(-c2sc3cc4c(cc3c2C#CCO)OCO4)cc1	.	77*	-1	.	-2	.
C=CCn1cnc2c(nnn2-c2ccc(Cl)cc2)c1=O	8	84*	0	-3	1	7
N#C/C(=C\c1c(Cl)cccc1Cl)c1nc2ccccc2[nH]1	2	69*	5	1	-1	11
Cc1cccc(N(CC(=O)NC2CCCC2)C(=O)c2csnn2)c1C	-7	1	-3	6	0	5
O=C(/C=C/c1ccc([N+](=O)[O-])cc1)OCc1cnc(-c2ccccc2)o1	12	0	-1	1	6.1*	11
CCc1ccc(S(=O)(=O)Nc2c(C)nc3nc[nH]n3c2=O)cc1	-3	-1	2	-1	8.0*	-5
CC(=NNC(=O)c1cccs1)c1ccc2c(c1)OCCO2	.	2	3	.	4	.
CCn1c(SCc2c(Cl)cccc2Cl)nc2nc3c(cc2c1=O)CCCC3	1	-2	1	.	0	-13
COc1ccc2[nH]c(=O)c(CNc3ccccc3)cc2c1	12	3	6	-3	4.5*	6
Cc1ccc(C(=O)C=CNNC(=O)c2ccccc2)cc1	11	6	4	3	2	26
N/C(=N\OC(=O)c1ccc(Cl)c([N+](=O)[O-])c1)c1ccccn1	10	-6	1	6	0	35
Cc1nnc(-c2ccccc2)o1	2	2	4	11	1	-20
